According to PubChem BioAssay (EPA / NIEHS):
Inconclusive results are not listed. Some compounds were tested as several samples or in several runs, with calls that do not always agree. Calls of active or inactive are those of the source. How the source made its calls, unless noted: active means hit-call score of the fitted dose curve at least 0.9, where 1 is the maximum; inactive means score below 0.9.

How the values were obtained:
[1] = read-out: organic anion transporter (SLCO1B1), SLCO1B1 (gene 10599); test: CLD_SLCO1B1_48hr: CellzDirect (CLD) Gene Expression Assay for organic anion transporter (SLCO1B1) at 48 hours (AID 2283707; active means hit-call score of the fitted dose curve at least 0.9, where 1 is the maximum)
Experimental: (§1) CLD_48hr is a cell-based, multiplexed-readout assay that uses hepatocyte, a human liver primary cell, with measurements taken at 48 hours after chemical dosing in a 96-well plate.CLD_SLCO1B1_48hr is one of 16 assay component(s) measured or calculated from the CLD_48hr assay. It is designed to make measurements of mRNA induction, a form of inducible reporter, as detected with chemiluminescence signals by Quantitative Nuclease Protection Assay (qNPA) technology.Data from the assay component CLD_SLCO1B1_48hr was analyzed at the endpoint, CLD_SLCO1B1_48hr, in the positive analysis fitting direction relative to DMSO as the negative control and baseline of activity. […] Furthermore, this assay endpoint can be referred to as a primary readout. […]
(§2) Human hepatocyte cultures were treated daily for two consecutive days with fresh dosing solutions containing appropriate concentrations of the 320 ToxCast chemicals (chemical identities were blinded to CellzDirect and other ToxCast collaborators), vehicle control (0.2% DMSO), and positive control inducers as summarized in Table 1. […] Cultures for each treatment group (i.e., media, vehicle [0.2% DMSO], positive control inducers [multiple concentrations], and the ToxCast chemicals [multiple concentrations]) were observed and cell morphology was assessed relative to vehicle control cultures at each harvest time point (0, 6, 24, or 48 h). […]

[2] = read-out: HMG-CoA synthase (HMGCS2), HMGCS2 (gene 3158); test: CLD_HMGCS2_48hr: CellzDirect (CLD) Gene Expression Assay for HMG-CoA synthase (HMGCS2) at 48 hours (AID 2283711; active means hit-call score of the fitted dose curve at least 0.9, where 1 is the maximum)
Experimental: as §1, with “plate.CLD_HMGCS2_48hr” for “plate.CLD_SLCO1B1_48hr”, “CLD_HMGCS2_48hr” for “CLD_SLCO1B1_48hr”, “CLD_HMGCS2_48hr,” for “CLD_SLCO1B1_48hr,”
as §2

[3] = CEETOX_H295R_MTT_cell_viability: Viability Assessment in the CeeTox HT-H295R MTT Assay (AID 2283718);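 on AC50: curve fitted both ways so AC50 may mark viability loss or gain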
In short: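 MTT reduction (0.5 mg/ml, 4 h at 37 C; absorbance at 570 and 650 nm) gave viability as background-corrected percent change versus controls. H295R cells had 48 h forskolin (10 uM) prestimulation, then 48 h chemical exposure at 0.1% DMSO.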

[4] = STM_H9_OrnithineISnorm_perc: Stemina devTOX quickPredict H9 human embryonic stem cell (hESC)-based Assay for Ornithine (ORN) Metabolite Biomarker, Normalized (AID 2283712);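 further: ornithine released into spent medium during last day measured by mass spectrometry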
In short: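 H9 human embryonic stem cells kept pluripotent receive test chemical over 72 h, refreshed daily by media exchange. Media from the closing 24 h is deproteinized and analysed by UPLC-HRMS on an amide column; ornithine signal is scaled to labelled standard and vehicle.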

[5] = STM_H9_CystineISnorm_perc: Stemina devTOX quickPredict H9 human embryonic stem cell (hESC)-based Assay for Cystine (CYSS) Metabolite Biomarker, Normalized (AID 2283713)
In short: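 H9 hESC, pluripotent; compound 72h, re-dosed q24h with medium change. Last-24h medium → 40% acetonitrile deproteinization → UPLC-HRMS. CYSS area / C13-CYSS standard, then % of 0.1% DMSO median.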

[6] = STM_H9_OrnCyssISnorm_ratio: Stemina devTOX quickPredict H9 human embryonic stem cell (hESC)-based Assay for Ornithine (ORN):Cystine (CYSS) Ratio (AID 2283714; active means hit-call score of the fitted dose curve at least 0.9, where 1 is the maximum)
In short: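 Steps: H9 hESCs in pluripotent state dosed 72h, medium plus compound renewed every 24h; conditioned medium from the final 24h deproteinized in 40% acetonitrile; ORN and CYSS quantified by UPLC-HRMS with C13 spike-ins; ratio relative to vehicle.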

With `CCC(C)(CC)c1cc(NC(=O)c2c(OC)cccc2OC)on1` the outcome [1] was “inactive”.

With `CCSC(=O)N(CC)C1CCCCC1` the outcome [1] was “inactive”.

For `CN(C)c1nc(=O)n(C2CCCCC2)c(=O)n1C`, the outcome [2] was “inactive”.

In the case of `N#Cc1ccc(N(CC(N)=O)CC(F)(F)F)cc1C(F)(F)F`, the outcome [3] was “inactive”.

With `C[C@]12CCC(=O)C=C1CC[C@@H]1[C@@H]2CC[C@]2(C)C(=O)CC[C@@H]12` the outcome [3] was “inactive”.

With `Cc1cc(-c2ccc(N)c(C)c2)ccc1N` the outcome [3] was “inactive”.

For `Oc1ccc(Cl)cc1Cl`, the outcome [3] was “inactive”.

For `O=C(NC(=O)c1c(F)cccc1F)Nc1cc(Cl)c(OC(F)(F)C(F)F)c(Cl)c1`, the outcome [3] was “inactive”.

In the case of `C=CC(N)=O`, the outcome [4] was “inactive”, the outcome [5] was “inactive” and the outcome [3] was “inactive”.

With `CCOCCOC(C)=O` the outcome [4] was “inactive”, the outcome [5] was “inactive” and the outcome [3] was “inactive”.

For `Sc1ccccc1`, the outcome [6] was “inactive”.

In the case of `NS(=O)(=O)C(F)(F)C(F)(F)C(F)(F)C(F)(F)C(F)(F)C(F)(F)C(F)(F)C(F)(F)F`, the outcome [3] was “inactive”.

For `O=C(O)C(F)(F)C(F)(F)C(F)(F)C(F)(F)C(F)(F)C(F)(F)C(F)(F)C(F)(F)C(F)(F)F`, the outcome [3] was “inactive”.

For `c1cc2ccc3cccc4ccc(c1)c2c34`, the outcome [3] was “inactive”.

For `Cc1cccc(C)c1N`, the outcome [3] was “inactive”.

For `CCOP(=S)(OCC)SCSC(C)(C)C`, the outcome [3] was “inactive”.

For `Nc1ccc(-c2ccc(N)cc2)cc1`, the outcome [3] was “inactive”.

With `CCCCCCOC(=O)c1ccccc1C(=O)OCCCCCC` the outcome [4] was “inactive”, the outcome [5] was “inactive” and the AC50 [6] was 3.69 µM (active). For the same compound, the AC50 [3] was 25.5 µM (active) and the outcome [3] was “inactive”.

In the case of `Cc1ccc(O)c(C)c1`, the outcome [3] was “inactive”.

In the case of `CC#Cc1cc(C)nc(Nc2ccccc2)n1`, the outcome [3] was “inactive”.

For `C[C@]12CCC(=O)C=C1CC[C@@H]1[C@@H]2CC[C@@]2(C)[C@H]1CC[C@]2(C)O`, the outcome [3] was “inactive”.

With `Cc1cc(O)ccc1Cl` the outcome [4] was “inactive”, the outcome [5] was “inactive” and the outcome [6] was “inactive”. The outcome [3] was “inactive”.

In the case of `Oc1c(Cl)c(Cl)c(Cl)c(Cl)c1Cl`, the outcome [3] was “inactive”.

In the case of `Cc1cc2c3c(c1)C(c1ccccc1)=N[C@@H](NC(=O)c1ccncc1)C(=O)N3CC2`, the outcome [3] was “inactive”.
